High-throughput results: PubChem BioAssay, National Center for Advancing Translational Sciences (NCATS)
The full list was thinned out, with hits kept by preference.
Pf Dd2 inh – Plasmodium falciparum Dd2 growth inhibition. P. falciparum Dd2 growth, SYBR Green, 72 h. AID 1347417. 120,000 tested, 4.3% active. Potency, µM (highest dose often 28.9 µM), actives largely listed as inhibitors; active means well fitted inhibition curve with a large enough effect; further: nearly all actives have a fitted effect of over 65% in size
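Infected erythrocytes (Dd2, 0.3% parasitemia, 2.5% hematocrit final) are added to compound in RPMI-1640/Albumax II medium, grown 72 h at 37C in low oxygen, then lysed with saponin/Triton-X containing SYBR Green and read by fluorescence.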
Hits are given with their value; 0 = inactive; [ ] = another dose, or the depositor's remark.

SMILES	Pf Dd2 inh
CCc1ccc(OCC(=O)NCC(c2ccc(Cl)cc2)N2CCOCC2)cc1 (stereo not drawn)	11µM
CCn1cc(C(=O)NCc2ccccc2Cl)c(=O)c2cc(S(=O)(=O)N3CCCCCC3)ccc21	0
CCOc1ccc(-n2nc3ccc(NC(=O)c4ccc(C)cc4C)cc3n2)cc1	0
COc1ccc2c(c1)CN(C(C)C)CC[C@H]1COC(=O)N21	0
CN1CCN(c2ccc3ncn(-c4cccnc4)c(=O)c3n2)CC1	0
Cc1oc(-c2ccccc2F)nc1Cn1c(SCc2ccccc2F)nc2ccncc21	0
O=C(COc1ccccc1)N1CCC([C@@H]2CNC[C@H]2CO)CC1	0
Cc1ccc2c(C(=O)NCc3cccc(Cl)c3)cc(NC(=O)C(C)C)cc2n1	0
O=C(Cn1ncc2c3ccccc3n(Cc3ccc(Cl)cc3)c2c1=O)NCc1ccccn1	0
CCOC(=O)c1ccc(NC(=O)CCc2c(C)nc3c(-c4ccc(F)cc4)c(C)nn3c2C)cc1	3.5µM
O=C(c1ccccn1)N1CCCCCCn2c(nnc2-c2ccc(F)cc2)CC1	0
COc1ccc(NC(=O)Cn2c(C)cc3nc4n(c(=O)c32)CCCCC4)cc1OC	0
CN(Cc1ccc(-c2ccccc2)cc1)Cc1cccnc1	4µM
O=C(c1ccc(F)cc1)N1CCC2(CC1)CC(N(Cc1ccccc1)C1CC1)CCO2 (stereo not drawn)	0
O=C(N[C@H]1CCN2C(=O)N(c3cccc(C(F)(F)F)c3)C(=O)[C@@H]2C1)c1cnccn1	0
COc1ccc(-c2cc(-c3ccccc3)nc(SCC(=O)Nc3ccccc3F)c2C#N)cc1	0
CCN(CC)Cc1cnc2c(C(=O)N(C)CCc3ccccn3)cnn2c1	0
c1ccc(O[C@H]2COCCN(Cc3cccc4c3OCO4)C2)cc1	0
CCOC(=O)c1c(C)oc2nc(C)nc(NC(C)c3ccccc3)c12 (stereo not drawn)	10µM
O=C1Nc2ccccc2CC12CCCN2CC1CCCCC1 (stereo not drawn)	7.08µM
CC(C)NC(=O)CC[C@@H]1CNC(=O)[C@@H]2C[C@H](NC(=S)NCc3ccco3)CN12	0
CCOCCCNc1nc2cc(OC)c(OC)cc2c2nc(-c3ccccc3)nn12	0.28µM
O=C(NC1CCCc2c1[nH]c1ccccc21)c1ccccn1 (stereo not drawn)	0
COc1ccc(C(=O)N2CCC(N3C(=O)C4(CCCC4)C3c3ccccc3)CC2)cc1 (stereo not drawn)	0
CC(=O)NC1(C)CCN(Cc2ccc(-c3ccccc3Oc3ccccc3)cc2)C1 (stereo not drawn)	7.1µM
SMILES	Pf Dd2 inh
COc1ccc(CC(=O)N2CC(C(=O)NCCc3ccncc3)C3(CCOCC3)C2)cc1 (stereo not drawn)	0
O=C1CCN(Cc2cccnc2)CCCC(C(=O)NC2CCCC2)CCN1 (stereo not drawn)	0
CC1CCC(NC(=O)Cn2ncc3c4ccccc4n(Cc4ccc(F)cc4)c3c2=O)CC1 (stereo not drawn)	0
CC1(CCCCN2CCOCC2)COc2ccc(C(=O)Nc3ccc(Cl)cc3)cc2N1 (stereo not drawn)	0
CN1C(=O)[C@H]2CN(Cc3ccc(Br)cc3)C[C@H]2C1=O	0
Cc1ccc(-c2nc3ccccn3c2Nc2ccc3c(c2)OCO3)cc1	0[0.594 µM]
Cc1cc(F)ccc1CN1CCC(CO)(CN2CCCC2)CC1	0
COCCCNc1nc2c(S(=O)(=O)c3ccccc3)nnn2c2ccccc12	0
O=C1NC(=NC2CCCCC2)C2(CCCN(CC3CCCCC3)C2)N1c1cc(F)cc(F)c1 (stereo not drawn)	7.9µM
CCc1noc(-c2cn(C3CCN(C(=O)c4ccc(OC)cc4)C3)nn2)n1 (stereo not drawn)	0
COCC(=O)N[C@@H]1CN(S(C)(=O)=O)CC[C@@H]1c1nc(C)no1	0[5.79 µM]
COc1cc2nc(SCC(=O)Nc3ccc(F)cc3)n3nc(CCn4c(C)nc5ccccc54)nc3c2cc1OC	0
CC(C)(C)c1ccc(C(=O)N2CCN(CCc3ccccn3)CC2)cc1	0
O=C(CSc1nc2ccccc2c2nc(-c3ccccc3)nn12)Nc1ccc(Br)cc1	0
CCOc1ccc(NC(=O)c2c(NC(=O)c3ccncc3)sc3c2CCC(C(C)(C)C)C3)cc1 (stereo not drawn)	0
O=S(=O)(c1ccc(Cl)cc1)c1nc(-c2ccccc2Br)oc1NCc1ccccc1	10µM
Cn1nc2n(c1=O)CCN(C(=O)CCCc1nc3ccccc3s1)CC2	0
Cc1ccc(-c2cccc(CN3C4CCC3CN(C(=O)c3ccncc3)C4)c2)c(C)c1	0
C[C@H]1[C@@H]2[C@@H](O)[C@H]([C@H](C)C(=O)N3CCCCC3)CC[C@@]2(C)CC[C@@H]1NC(=O)c1cncnc1	0
COc1ccc(C(=O)N2C[C@@H]3OCC(=O)N(CC4CC4)[C@@H]3C2)cc1	0
COc1cccc(CN2Cc3nc(N(C)c4ccccc4)ccc3OCC2=O)c1	0
CNC(=O)c1[nH]nc2c1C(c1c(C)nc3ccc(Cl)cn13)CC(=O)N2 (stereo not drawn)	0
COc1ccc(OC)c(NC(=O)Cn2c(-c3ccc(F)cc3)nc(C)c(CCO)c2=O)c1	0
O=C1OC2(CN1CC1CCOCC1)CN(C(=O)c1ccc(Oc3ccccc3)cc1)C2	0
CCS(=O)(=O)N1CC(n2cc(C(=O)NCC3CC3)nn2)C1	0
SMILES	Pf Dd2 inh
CC(C)(C)OC(=O)N1CCC(c2c(C(=O)N3CCN(c4ccccc4F)CC3)cnn2-c2ccccc2Cl)CC1	13µM
Cc1cc(C[C@@H]2COC[C@@H]2NC(=O)c2c(C)cc(C)n(C)c2=O)on1	0
Cc1c(Cl)cccc1NC(=O)Cn1c(=O)n(Cc2nc(-c3ccccc3)no2)c(=O)c2cc3c(cc21)OCO3	0
COc1ccc(C(=O)N2CCC(c3n[nH]c(=O)n3Cc3ccc(F)cc3)CC2)cn1	0
O=C(NC1CC1)c1ccc2nnc(-c3ccc(F)cc3)n2c1	0
COc1ccc(C2Cn3nnc(-c4noc(COc5ccc(F)cc5)n4)c3CO2)cc1 (stereo not drawn)	0
COCCN1C(=O)[C@H]2CN(Cc3ccc(OC)cc3OC)C[C@H]2C1=O	0
CCn1ccnc1CN(C)Cc1cn(C)nc1-c1ccc(Oc2ccccc2)cc1	0
Cc1ccc(C(=O)N2CCC(c3nc(-c4ccccc4)no3)C2)s1 (stereo not drawn)	0[5.79 µM]
CSc1ccc2cc(CN3CC[C@@H](O)C3)c(-c3ccc(Cl)cc3)nc2c1	11µM
O=C(c1ccc(F)cc1)N1C[C@@H]2C[C@H](C1)c1c(NS(=O)(=O)c3cccc(F)c3)ccc(=O)n1C2	0
CCOc1ccc(CCNC(=O)c2ccc3c(c2)N(Cc2ccccc2)C(=O)c2ccccc2S3=O)cc1OCC (stereo not drawn)	0
Cc1ccc(C)c(N2CCN(C(=O)c3cccn4c(=O)c5ccccc5nc34)CC2)c1	13µM
Cn1cc(CN2CCCC2c2ccccn2)c(-c2ccc(Oc3ccccc3)cc2)n1 (stereo not drawn)	7.1µM
O=C(NCc1cccs1)c1ccc(CSc2nc3ccncc3n2Cc2ccccc2F)cc1	12.6µM
O=C(Cn1ccn2nc(-c3ccc(F)cc3)c(CO)c2c1=O)Nc1ccc(Br)cc1	0
c1ccc(CN2CCNc3cnc(-c4ccc(N5CCOCC5)cc4)cc3C2)cc1	0
N#Cc1ccc(CN2CCCCC23Cc2ccccc2CNC3=O)cc1 (stereo not drawn)	0
